23 molecules from PubChem BioAssay (NCATS) can be followed below.

Test [1] in a line: P-glycoprotein substrates identified in KB-3-1 adenocarcinoma cell line, qHTS therapeutic library screen (AID 1346986). Note: nearly all actives have a fitted effect of over 60% in size.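 Note: potency is the fitted concentration of half-maximal effect; potency is for cytotoxicity meaning loss of cell viability.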 A digest of the protocol:
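Compounds were tested in dose-response against KB-3-1 and KB-8-5-11 cells at 37 degree C for 72 h, and viability was measured by luminescence. AC50 values came from curve fitting with class-based activity calls.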
A general note: qHTS replaces the single test concentration by a dilution series.

For test [2], the target named is Calcium and integrin-binding protein 1 (Homo sapiens) (UniProt Q99828). Description: Primary qHTS for Identification of Calcium Integrin Binding Protein 1 (CIB1) Competitor (AID 1508620). Note: top concentration of the series differs between compounds; % is set by controls: 0 for no effect and ±100 for the full control effect. A digest of the protocol: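 Fluorescence polarization competition: GST-tagged CIB1 (1 uM final) preincubated with compound 15 min at room temperature, then FITC-labelled alphaIIb peptide (100 nM final) added. After 15 min at room temperature, polarization read at Ex 480/Em 540.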
Calcium and integrin-binding protein 1 (Homo sapiens), sequence (Q99828 whole entry, looked up): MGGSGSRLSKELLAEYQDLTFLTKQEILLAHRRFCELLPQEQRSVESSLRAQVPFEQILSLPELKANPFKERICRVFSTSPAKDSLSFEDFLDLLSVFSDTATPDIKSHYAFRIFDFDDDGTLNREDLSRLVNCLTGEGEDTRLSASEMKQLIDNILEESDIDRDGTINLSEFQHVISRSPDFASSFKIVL

In test [3] the target is N-terminal Xaa-Pro-Lys N-methyltransferase 1 (Homo sapiens) (UniProt Q9BV86). In words: Confirmatory qHTS for Inhibitors of N-terminal methyltransferase 1 (NTMT1): MTaseGlo Assay (AID 1645874). Note: potency is the fitted concentration of half-maximal effect; nearly all actives have a fitted effect of over 65% in size. The method, boiled down:
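Preincubation of NTMT1 (125 nM) plus SAM (100 uM) with test compounds lasted 15 min; methylation of 1 uM SPKRIA then proceeded 30 min in the dark at room temperature. Luciferase signal reported SAH produced.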

For test [4], the target named is Catechol O-methyltransferase (Homo sapiens) (UniProt P21964). Description: Confirmatory Screen for Target Class Profiling of Small Molecule Inhibitors of Methyltransferases (AID 1745852; calls by dose curve; note: potency is the fitted concentration of half-maximal effect). The note with it: MTase-Glo luminescence, SAH detection, recombinant enzyme; measured here: COMT max response; stronger effect = lower value.
Catechol O-methyltransferase (Homo sapiens), sequence (P21964 whole entry, looked up): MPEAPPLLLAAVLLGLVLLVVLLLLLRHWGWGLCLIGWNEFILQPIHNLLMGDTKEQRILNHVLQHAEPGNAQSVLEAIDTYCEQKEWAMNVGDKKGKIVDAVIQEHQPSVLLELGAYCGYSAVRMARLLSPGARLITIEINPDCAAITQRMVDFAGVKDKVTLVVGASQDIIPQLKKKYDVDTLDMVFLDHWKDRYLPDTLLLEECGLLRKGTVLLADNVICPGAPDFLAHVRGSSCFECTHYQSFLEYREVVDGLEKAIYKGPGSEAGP
For test [5], the target named is Guanidinoacetate N-methyltransferase (Homo sapiens) (UniProt Q14353). Described as above. The note with it: activity change, negative = inhibition: at 57.3 µM (top of the series) unless noted.
Test [6] has as its target Nicotinamide N-methyltransferase (Homo sapiens) (UniProt P40261). The test is described as above. The note with it: MTase-Glo luminescence, SAH detection, recombinant enzyme; measured here: NNMT max response; stronger effect = lower value.
For test [7], the target named is Phenylethanolamine N-methyltransferase (Homo sapiens) (UniProt P11086). The test is described as above. The note with it: MTase-Glo luminescence, SAH detection, recombinant enzyme; measured here: PNMT max response; stronger effect = lower value.
Phenylethanolamine N-methyltransferase (Homo sapiens), sequence (P11086 whole entry, looked up): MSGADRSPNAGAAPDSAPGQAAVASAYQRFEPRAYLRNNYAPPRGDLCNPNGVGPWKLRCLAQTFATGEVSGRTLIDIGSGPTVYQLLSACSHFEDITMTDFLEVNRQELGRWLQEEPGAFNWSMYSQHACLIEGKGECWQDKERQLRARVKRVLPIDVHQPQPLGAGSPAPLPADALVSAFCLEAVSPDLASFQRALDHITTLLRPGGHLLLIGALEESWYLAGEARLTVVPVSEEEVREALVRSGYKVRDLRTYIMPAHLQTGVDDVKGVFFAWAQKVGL
The target of test [8] is Glutathione peroxidase 1 (Homo sapiens) (UniProt P07203). In words: Primary qHTS Assay for Inhibitors of Recombinant Selenoprotein Glutathione Peroxidase 1 (GPX1) (AID 1845191). Note: nearly all actives have a fitted effect of over 65% in size. Note: potency is the fitted concentration of half-maximal effect. The method, boiled down:
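GR-coupled assay: compounds preincubated 30 min at room temperature with GPX1, then reaction started with CHP; final 10 nM GPX1, 1 mM GSH, 0.5 mM CHP, 0.5 mM NADPH, 100 nM GR, 0.01% BSA, pH 7.5 Tris buffer. NADPH fluorescence (340/450 nm) read at 0 and 15 min.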

Test [9] in a line: P-glycoprotein substrates identified in KB-8-5-11 adenocarcinoma cell line, qHTS therapeutic library screen (AID 1346987). Note: nearly all actives have a fitted effect of over 65% in size. Note: potency is the fitted concentration of half-maximal effect. The method, boiled down: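 KB-8-5-11: colchicine-selected sub-line of KB-3-1 over-expressing P-gp; assay medium lacked colchicine. 72 h drug exposure at 37 degree C, CellTiter-Glo.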
Test [10] is described as follows: Primary qHTS for inhibitors of nuclear receptor binding SET domain protein 2 (NSD2) in an isogenic RCH-ACV NSD2 p.E1099K mutant (9B) (AID 1645876). Note: nearly all actives have a fitted effect of over 70% in size. Note: potency is the fitted concentration of half-maximal effect.
Test [11] in a line: Primary qHTS for inhibitors of nuclear receptor binding SET domain protein 2 (NSD2) in an RCH-ACV wild type WT cells (2C) (AID 1645877). Note: nearly all actives have a fitted effect of over 70% in size. Note: potency is the fitted concentration of half-maximal effect.
Test [12] in a line: qHTS to identify inhibitors of the type 1 interferon - major histocompatibility complex class I in skeletal muscle: primary screen against the NCATS Mechanism Interrogation Plate v5.0 (MIPE) Libary (AID 1347411).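 For activity change, negative = inhibition: plate controls were vehicle for no effect and reference inhibitor for full effect.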 Note: nearly all actives have a fitted effect of over 65% in size. Note: potency is the fitted concentration of half-maximal effect. A digest of the protocol: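 Immortalized human C25cl48 myoblasts with HiBit knocked into endogenous HLA-B*08:01 were stimulated with 4.0 ng/ml IFN-beta and exposed to compounds (11-point 1:3 titration, top 46 uM final) for 24 hrs at 37 C; HiBiT lytic luminescence measured.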

Test [13] has as its target Phospholipid hydroperoxide glutathione peroxidase GPX4 (Homo sapiens) (UniProt P36969). In words: Primary qHTS Assay for Inhibitors of Recombinant Selenoprotein Glutathione Peroxidase 4 (GPX4) (AID 1845192). The note with it: outcome: dose series up to 50 µM unless noted. The method, boiled down: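 GR-coupled assay: recombinant GPX4 preincubated 30 min with compound at room temperature; final 200 nM GPX4, 1 mM GSH, 0.5 mM cumene hydroperoxide, 0.5 mM NADPH, 100 nM GR, 0.01% BSA, pH 7.5 Tris. NADPH fluorescence (340/450 nm) read at 0 and 15 min.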

Test [14] can be described thus: qHTS drug screen for cell cycle checkpoint inhibitors in PARPi-resistant BRCA-mutant ovarian cancer cell lines. (AID 1963452; calls by dose curve). The note with it: PEO1/OlaR viability, CellTiter-Glo luminescence, 96 h, stronger effect = lower value. The method, boiled down:
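PEO1, PEO4 and PEO1/OlaR ovarian cancer cells, 600 per well, exposed 96 h at 37C to a dilution series. Viability read by CellTiter-Glo luminescence, normalized to DMSO and empty wells; activity summarized as Z-AUC.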

A short description of test [15]: qHTS assay to identify inhibitors of the type 1 interferon - major histocompatibility complex class I in skeletal muscle: Counter screen cell viability and HiBit confirmation (AID 1347412). For activity change, negative = inhibition: % is set by controls: 0 for no effect and ±100 for the full control effect. Note: nearly all actives have a fitted effect of over 60% in size. Note: potency is the fitted concentration of half-maximal effect. The note with it: iHSKM muscle cells + IFN-b, HiBiT or CellTiter-Glo, 24 h, HiBiT. The method, boiled down: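 CRISPR HLA-B*08:01-HiBit immortalized human myoblasts (C25cl48) stimulated with 4 ng/ml IFN-beta and compounds (12-point 1:3, top 46 uM final) for 24 h at 37 C. Duplicate plates read by HiBit lytic luminescence or CellTiter Glo ATP.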

[16] abbreviates: measured here: PEO1 parental Z-AUC.

Several values for one entry are separate records, joined by “and”; a condition that tells them apart may be missing. Equal entries are not always repeated. Inconclusive results are not listed. Activity calls are given as the source filed them. Unless noted, calls come from the whole dose curve; as a rule, active = well fitted curve in the direction sought with a large enough effect; inconclusive = small, poorly fitted or top-dose-only effect, or another doubt; inactive = no such curve, though single readings can be large; an effect the other way counts as inactive or inconclusive.

Phospholipid hydroperoxide glutathione peroxidase GPX4 (Homo sapiens), sequence (P36969 whole entry, looked up): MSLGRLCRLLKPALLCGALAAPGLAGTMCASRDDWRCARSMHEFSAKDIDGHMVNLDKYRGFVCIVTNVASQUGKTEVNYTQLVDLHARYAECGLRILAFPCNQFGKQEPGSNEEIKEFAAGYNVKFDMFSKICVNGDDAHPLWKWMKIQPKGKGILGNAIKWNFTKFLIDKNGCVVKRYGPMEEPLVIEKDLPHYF
Glutathione peroxidase 1 (Homo sapiens), sequence (P07203 whole entry, looked up): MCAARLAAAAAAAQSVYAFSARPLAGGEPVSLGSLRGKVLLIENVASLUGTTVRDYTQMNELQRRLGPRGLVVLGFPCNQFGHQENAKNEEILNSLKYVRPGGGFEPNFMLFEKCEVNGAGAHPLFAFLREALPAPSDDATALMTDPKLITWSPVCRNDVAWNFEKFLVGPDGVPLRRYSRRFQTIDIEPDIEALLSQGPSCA
Nicotinamide N-methyltransferase (Homo sapiens), sequence (P40261 whole entry, looked up): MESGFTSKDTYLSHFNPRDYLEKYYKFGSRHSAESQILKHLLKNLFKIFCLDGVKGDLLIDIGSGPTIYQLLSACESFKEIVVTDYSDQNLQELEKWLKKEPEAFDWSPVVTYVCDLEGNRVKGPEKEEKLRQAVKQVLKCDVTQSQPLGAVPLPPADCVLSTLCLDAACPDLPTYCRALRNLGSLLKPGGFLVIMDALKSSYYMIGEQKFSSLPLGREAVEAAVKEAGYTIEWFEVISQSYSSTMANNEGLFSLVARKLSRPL
N-terminal Xaa-Pro-Lys N-methyltransferase 1 (Homo sapiens), sequence (Q9BV86 whole entry, looked up): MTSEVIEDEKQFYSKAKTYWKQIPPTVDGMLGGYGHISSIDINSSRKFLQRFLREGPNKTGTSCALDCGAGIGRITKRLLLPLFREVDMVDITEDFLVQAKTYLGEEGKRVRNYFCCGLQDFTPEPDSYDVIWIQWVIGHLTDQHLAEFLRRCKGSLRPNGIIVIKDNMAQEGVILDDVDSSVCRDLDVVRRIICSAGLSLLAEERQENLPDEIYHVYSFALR

`CN(Cc1nccs1)c1ncnc2ccc(-c3ccc4c(c3)OCO4)cc12`: the Potency result in test [1] and in test [8] was “inactive” in each case. In test [2], the outcome is “inactive”. Moreover, the Potency in [3] was 11.5 µM (active); in [5], 24.1 µM (active). Moreover, the activity is -82.4% in [4], -71.7% in test [6] and -84.4% in test [7].
With `CC(C)n1cnc2c(NCc3cccc(C(F)(F)F)c3)ncnc21`, the Potency entry in [1] and in test [8] was “inactive” throughout.
Turning to `CN(C)CCCNc1c2ccccc2nc2c1[nH]c1ccccc12`, the Potency in [1] was 1.84 µM (active); in [9], 2.31 µM (active); in test [10] it was 1.84 µM (active); in test [11], 2.06 µM (active); in test [8], 22.7 µM (active).
`Cc1cc(-c2nc(C(=O)Nc3cn(C4CCOCC4)nc3C(N)=O)co2)ccn1`: the Potency in test [1] was 16.4 µM (active); in [10], 9.2 µM (active); in [11], 16.4 µM (active).
As for `CC(=O)[C@H]1CCC2C3CCC4=CC(=O)CC[C@]4(C)C3[C@H](O)C[C@@]21C` (stereo partly specified), the Potency result in test [1], in [10], in test [11] and in [8] was “inactive” in each case.
For `CC(C)OC(=O)OCOP(=O)(COC(C)Cn1cnc2c(N)ncnc21)OCOC(=O)OC(C)C` (stereo unspecified), the Potency result in test [1], in test [9] and in test [11] was “inactive” each time.
As for `Nc1ccn([C@H]2O[C@@H](CO)[C@H](O)[C@H]2O)c(=O)n1`, the Potency in test [1] is 3.66 µM (active); in test [10], 0.0206 µM (active); in test [11], 0.0164 µM (active).
Consider `COc1cc(OC)c(C(=O)/C=C/c2ccccc2)c2c1C=CC(C)(C)O2`, for which the Potency entry in [1] and in test [8] was “inactive” throughout. Also, the Potency in test [10] was 16.4 µM (active); in [11] it was 18.4 µM (active).
As to `CN(C)CC(=O)N1CCC[C@@H](n2nc(-c3ccc(Oc4ccccc4)cc3)c3c(N)ncnc32)C1`, the Potency in [1] was 20.6 µM (active); in [9], 20.6 µM (active); in [10], 1.64 µM (active). Also, the Potency result in test [8] was “inactive”.
In the case of `COc1cc2ncnc(Nc3ccc(NC(=O)c4ccccc4)cc3)c2cc1OC`, the Potency in test [1] is 20.6 µM (active); in test [10] it was 8.2 µM (active); in test [11], 5.8 µM (active). The Potency result in test [8] was “inactive”.
On to `Cn1cc(-c2cc(Oc3cc(F)c(NC(=O)C4(C(=O)Nc5ccccc5)CC4)cc3F)ccn2)cn1`, for which the Potency in [1] is 18.4 µM (active); in test [12], 29.4 µM (active); in [10] it was 9.34 µM (active); in [11], 13.2 µM (active). The Potency result in [13] was “inactive”. In addition, the Z-AUC in [14] is 0.797 (inactive); in test [14] (setting [16]) it was -0.238; in test [14] (measured here: PEO4 Z-AUC), 0.178.
As for `Cc1ccc(Nc2ncc3c(n2)N(C)C(=O)N(c2cc(NC(=O)c4cccc(C(F)(F)F)c4)ccc2C)C3)cn1`, the Potency entry in test [1] and in [8] was “inactive” each time. Besides, the Potency was 0.0658 µM (active) in test [12], 0.0332 µM (active) in test [10], 0.059 µM (active) in test [11] and 0.394 µM (active) in test [15]. The Z-AUC in test [14] is -1.89 (inactive); in [14] (setting [16]), -2.2; in test [14] (measured here: PEO4 Z-AUC), -1.4.
For the molecule `O=c1sn(-c2cccc3ccccc23)c(=O)n1Cc1ccccc1`, the Potency entry in test [1], in [10] and in test [13] was “inactive” throughout. In addition, the values for the Z-AUC in test [14], in test [14] (setting [16]) and in test [14] (measured here: PEO4 Z-AUC) were 0.462 (inactive), 0.135 and 0.0223, respectively.
`Clc1cc(Cl)c2c(c1)N=C1CCCCCN1C2`: the Potency result in test [1], in test [10], in [11] and in [8] was “inactive” each time.
`CC(CCc1ccccn1)(CCc1ccccn1)C(=O)c1ccccc1`: the Potency entry in test [1], in test [9], in test [10] and in test [8] was “inactive” each time.
As for `NC1CCCN(c2c(/C=C3\SC(=O)NC3=O)cccc2-c2ccccc2)C1` (stereo unspecified), the Potency entry in test [1], in test [9] and in [8] was “inactive” each time. Also, the results for the Z-AUC in test [14], in [14] (setting [16]) and in test [14] (measured here: PEO4 Z-AUC) were -0.874 (inactive), -0.352 and -1.12, respectively.
In the case of `Cc1cc(/C=c2/sc3nc4ccccc4n3c2=O)c(C)n1-c1ccccc1`, the Potency entry in test [1], in test [12] and in test [8] was “inactive” each time. Besides, the values for the Z-AUC in test [14], in test [14] (setting [16]) and in test [14] (measured here: PEO4 Z-AUC) were 0.302 (inactive), 0.332 and 0.429, respectively.
Take `Cc1ccc(NS(=O)(=O)c2cc3c(cc2F)NC(=O)CC3)cc1Cl`: the Potency entry in test [1], in test [10], in [11] and in test [8] was “inactive” each time. Also, in test [2], the outcome is “inactive”.
For `Cc1ccc(NS(=O)(=O)c2cc3c(cc2N[C@@H](C)CO)NC(=O)CC3)cc1C`, in [9], the Potency entry was “inactive”. Moreover, in [2], the outcome was “inactive”.
In the case of `Nc1ncnc2c1nc(Cl)n2C1O[C@H](CO)[C@@H](O)[C@H]1O` (stereo partly specified), the Potency is 1.84 µM (active) in [9] and 2.59 µM (active) in test [10].
Turning to `C[C@@H](Nc1cc(F)cc(F)c1)c1cc(C(=O)N(C)C)cc2c(=O)cc(N3CCOCC3)oc12`, the Potency result in test [9] and in test [8] was “inactive” in each case. Besides, in test [10], the Potency is 259 nM (active) and 235 nM (active). For the same molecule, the values for the Z-AUC in test [14], in [14] (setting [16]) and in test [14] (measured here: PEO4 Z-AUC) were -0.864 (inactive), -0.746 and -0.41, respectively. Further, the activity change, negative = inhibition in test [15] (at 45.9 µM (top of the series)) was -23.5% (inactive).
Regarding `CNc1ncc2cc(-c3cc(NC(=O)NCCC(C)(C)C)c(F)cc3C)c(C)nc2n1`, the Potency in test [9] is 4.61 µM (active); in test [10] it was 0.417 µM (active); in [11] it was 0.59 µM (active). For the same molecule, the Potency result in [12], in [8] and in [13] was “inactive” each time. The Z-AUC in test [14] was -1.04 (inactive); in test [14] (setting [16]), -0.267; in [14] (measured here: PEO4 Z-AUC), -0.215.
As to `CN(C)CC1CCn2cc(c3ccccc32)C2=C(C(=O)NC2=O)c2cn(c3ccccc23)CCO1` (stereo unspecified), the Potency entry in [9] was “inactive”. Besides, the Potency in test [10] is 13 µM (active); in test [11], 16.4 µM (active).
